Assay outcomes: PubChem BioAssay, National Center for Advancing Translational Sciences (NCATS)
This is a sample that favours compounds with a hit; in the whole collection about 18% have one here.
VP16 counter = inhibits Gal4-VP16 luciferase reporter, ROR gamma counter-screen; Drosophila S2 Gal4-VP16 UAS-luciferase, luminescence, 20 h; Potency, µM (titrated, usually from 53.6 µM), for the others: top-dose activity, negative = inhibition, most hits filed as inhibitors; 310,000 tested, 3.5% active;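 note: Gal4-VP16 expression switched on by copper sulfate through the metallothionein promoter; potency is the fitted concentration of half-maximal effect; nearly all actives have a fitted effect of over 50% in size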
RORgamma inh = inhibitors of mouse ROR gamma transcriptional activity | P51450 | Drosophila S2 Gal4-RORgamma UAS-luciferase reporter, 20 h | Potency, µM (top dose mostly 53.6 µM), for inactives: top-dose activity change, negative = inhibition, hits mostly inhibitors | 310,000 tested, 5.4% active | AID 2551; note: potency is the fitted concentration of half-maximal effect; nearly all actives have a fitted effect of over 60% in size
Target sequence (P51450 whole entry, looked up, the tested form may be a part): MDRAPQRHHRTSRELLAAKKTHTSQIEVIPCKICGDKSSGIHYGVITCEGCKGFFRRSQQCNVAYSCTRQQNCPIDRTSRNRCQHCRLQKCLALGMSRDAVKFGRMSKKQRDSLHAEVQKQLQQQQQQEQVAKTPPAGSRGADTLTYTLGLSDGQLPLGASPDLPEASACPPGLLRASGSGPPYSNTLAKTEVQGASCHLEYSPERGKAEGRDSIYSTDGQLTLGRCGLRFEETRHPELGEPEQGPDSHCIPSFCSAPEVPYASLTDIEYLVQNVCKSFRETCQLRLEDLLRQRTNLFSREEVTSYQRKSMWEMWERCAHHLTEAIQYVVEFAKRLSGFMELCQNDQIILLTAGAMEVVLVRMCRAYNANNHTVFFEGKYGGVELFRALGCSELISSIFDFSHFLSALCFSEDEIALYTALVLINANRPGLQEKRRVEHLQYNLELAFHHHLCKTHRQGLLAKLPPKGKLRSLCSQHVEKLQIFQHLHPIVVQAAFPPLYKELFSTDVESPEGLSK
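In this cell-based reporter format, copper sulfate (700 uM final) drives Gal4–ROR gamma fusion expression from a metallothionein promoter in Drosophila Schneider cells; compounds preincubated 1 hr, reporter read after 20 hr at ambient temperature.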
LDHA block = inhibitors of human lactate dehydrogenase A; purified LDHA, NADH/diaphorase-resazurin fluorescence; stronger effect = lower value; activity change, % (values are at about 110 or 230 µM); 480,000 tested, 0.15% active; AID 1347041; in the data active = activity change below about -30%; inconclusive = mostly about -25% to -30%;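 note: plate controls were DMSO wells for no effect and wells without enzyme for full effect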
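Human LDH5 at 2 nM final in Tris HCl pH 7.4 with 0.06 mM NADH and 0.2 mM pyruvate, reacted 5 minutes at room temperature. Remaining NADH coupled via diaphorase/resazurin; resorufin fluorescence read at 0 and 20 minutes, normalized to enzyme-free and DMSO wells.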
DT40 TDP1 no CPT = qHTS for Inhibitors of human tyrosyl-DNA phosphodiesterase 1 (TDP1): qHTS in cells in absence of CPT | DT40 Tdp1-/- hTDP1 cells, no CPT, ATP luminescence, 48 h | Potency, µM (highest dose often 46.2 µM), without a hit: at the top dose activity change, negative = growth inhibition, hits mostly inhibitors | 420,000 tested, 15% active | AID 686978, 2013; note: potency is the fitted concentration of half-maximal effect; nearly all actives have a fitted effect of over 55% in size
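Seeded 400 DT40-hTDP1 cells/well (vehicle DMSO, no 20 nM CPT); pinned compounds; ≥48 hr at 37 °C; CellTiter-Glo luminescence as viability measure.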
TDP1 cell CPT = DT40-hTDP1 cell growth loss with CPT. chicken DT40 Tdp1-/-;hTDP1 cells + 20 nM CPT, ATP luminescence, 48 h. Potency, µM (doses to about 46.2 µM), for the others: top-dose activity change, negative = growth inhibition, most hits filed as inhibitors. 420,000 tested, 12% active. AID 686979; note: potency is the fitted concentration of half-maximal effect; nearly all actives have a fitted effect of over 55% in size
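Cell growth measured by CellTiter-Glo luminescence after a minimum 48 h, 37 C compound exposure with 20 nM CPT in Tdp1-knockout DT40 cells stably expressing hTDP1, seeded 400/well; qHTS titration format.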
IL-1B inflam inh = blocks inflammasome-driven IL-1 beta release. THP-1 LPS/ATP IL-1B secretion, AlphaLISA, 16 h; stronger effect = lower value. activity change, % at 57.5 µM. 360,000 tested, 4.7% active. AID 743279; in the data active = activity change below about -50%; inconclusive = mostly about -30% to -49%
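THP-1 cells pretreated 1 hr with compounds (up to 57.5 uM final), then stimulated with LPS (250 ng/mL final) plus ATP (1.25 mM final); secreted IL-1B measured by AlphaLISA after 16 hr, decreased signal indicating inhibition.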
Numbers without * were called inactive; ? = inconclusive; nt = no result shown; ! = a repeat was not active. Unless noted, calls come from the whole dose curve; as a rule, active = well fitted curve in the direction sought with a large enough effect; inconclusive = small, poorly fitted or top-dose-only effect, or another doubt; inactive = no such curve, though single readings can be large; an effect the other way counts as inactive or inconclusive. Unless noted, % is set by controls: 0 for no effect and ±100 for the full control effect.

SMILES	VP16 counter	RORgamma inh	LDHA block	DT40 TDP1 no CPT	TDP1 cell CPT	IL-1B inflam inh
Cc1ccc(OCc2nnc(SCC(=O)c3cccc([N+](=O)[O-])c3)n2C)cc1	?	2µM*	-3	?	?	-7
Cc1cccc(NC(=O)c2sc3nc4c(cc3c2N)CCCCCC4)c1C	nt	nt	9	0.65µM*	1.5µM*	nt
O=C(Oc1ccc2c(=O)c(-c3ccccc3)coc2c1)c1ccco1	nt	nt	2	nt	nt	nt
COc1cc(/C=N/NC(=O)c2ccoc2C)cc(OC)c1O	6%	-1%	10	9%	0%	-13
COC(=O)C1(NC(=O)c2c(F)cccc2Cl)CCCCC1	nt	nt	7	nt	nt	nt
CN(C)c1ccc(-c2ccnc3c2CC(C)(C(=O)NCC2CC2)O3)cc1 (configuration not stated)	nt	nt	1	5.2µM*	5.2µM*	20
Cc1ccc(/C=N/NC(=O)c2nnn(-c3nonc3N)c2C(C)C)o1	-29%	?	0	?	-5%	-6
COC(=O)c1ccc(Cn2cnc3c(Cl)ncnc32)cc1	nt	nt	-16	?	?	-94*
COc1ccc(NC2=NC(=S)N(c3ccccc3C)C23CCCCC3)cc1	?	7.1µM*	-1	26µM*	23µM*	-15
CC(Sc1ncc(S(=O)(=O)c2ccc(C(C)C)cc2)c(N)n1)C(=O)Nc1ccccc1 (configuration not stated)	nt	nt	-2	26µM*	16µM*	nt
COc1ccc(CCN(Cc2cccs2)S(=O)(=O)c2ccc(-n3cnnn3)cc2)cc1OC	2%	-6%	-4	?	12µM*	-19
C[C@@H]1CCCCO[C@@H](CN(C)Cc2ccccc2)[C@@H](C)CN([C@H](C)CO)C(=O)c2cc(NC(=O)Nc3cccc4ccccc34)ccc2O1	nt	nt	7	21µM*	-12%	20
CN(C)CCCNS(=O)(=O)c1ccc(NC2CCCCCC2)c([N+](=O)[O-])c1	20µM*	-13%	3	2.3µM*	2.9µM*	-71*
CCOC(=O)c1cnc2c(ccc3ccccc32)c1Cl	27%	-21%	-1	-4%	3%	-12
COc1ccc(NC(=O)COC(=O)c2ccc(OCc3ccc(Cl)cc3Cl)c(OC)c2)c(OC)c1	4%	-26%	-1	?	?	6
CCN1CCN(c2nc(Nc3ccc(C)c(C)c3)nc(N)c2[N+](=O)[O-])CC1	-16%	17%	-1	23µM*	-22%	?
CCN(CC)S(=O)(=O)c1ccc2c(c1)c(=O)c(C(=O)NCCc1ccc(OC)c(OC)c1)cn2C	-7%	18%	0	?	18µM*	-12
COc1ccc(C(=O)N2CCC(C(=O)N(C)Cc3ccc(C)cc3)CC2)c2ccccc12	nt	nt	8	nt	nt	nt
CSc1ccc(C(C)NC(=O)c2cc(F)ccc2F)cc1 (configuration not stated)	nt	nt	3	nt	nt	nt
Cc1nc2ccccn2c1-c1csc(Nc2cccc(C(=O)O)c2)n1	4%	0%	-9	-8%	2%	30
Cc1ccc(S(=O)(=O)N2CCN(Cc3cc(Br)ccc3O)CC2)cc1	nt	nt	-3	?	18µM*	nt
CN(C)c1cc(-c2ccc(C#N)cc2)oc(=O)c1Cl	-6%	-2%	-10	-1%	1%	-2
Cc1cccc(OCCC(=O)OCC(=O)c2cc3ccccc3o2)c1	nt	nt	1	nt	nt	nt
CCOc1ccc(N2CC(C(=O)Nc3ccc(C)cn3)CC2=O)cc1 (configuration not stated)	nt	nt	1	nt	nt	nt
Cc1ccc(C)c(-n2c(C)cc(/C=N/NC(=O)c3c(C)nc4cc(C)ccn34)c2C)c1	14µM*	?	-5	21µM*	?	0
SMILES	VP16 counter	RORgamma inh	LDHA block	DT40 TDP1 no CPT	TDP1 cell CPT	IL-1B inflam inh
COc1ccccc1NC(=O)C1CC2CCC1C2 (configuration not stated)	nt	nt	-1	nt	nt	nt
CCN(CC)S(=O)(=O)c1cc(NC(=O)c2ccc(Br)s2)ccc1C	-12%	13%	-14	16µM*	?	0
O=C(Cn1nc(-c2cccs2)c2ccccc2c1=O)NCC(F)(F)F	nt	nt	1	nt	nt	nt
CCCOC(=O)c1ccc(NC(=O)c2cccc(S(=O)(=O)N3CCN(C(C)=O)CC3)c2)cc1	?	?	-15	16µM*	?	-2
COc1ccc(C2Nc3ccccc3C(=O)N2c2cccc3ccccc23)cc1COc1c(C)cccc1C (configuration not stated)	nt	nt	2	2.8µM*	3.2µM*	nt
CN(Cc1ccccc1)c1nc(CN2CCOCC2)nc2scc(-c3ccccc3)c12	?	10µM*	-5	16µM*	?	-14
Cc1ccc(NS(=O)(=O)c2ccc3[nH]c4c(c3c2)CCCCCC4)cc1C	nt	nt	-1	16µM*	?	nt
Cn1c(N=NC(=O)c2ccccc2)c(O)c2ccccc21	?	8.9µM*	-2	23µM*	?	-11
CN(NC(=O)c1cccc(Cl)c1)c1nc(-c2ccccc2)nnc1C(F)(F)F	-5%	13%	0	12µM*	18µM*	19
O=C1OC(c2ccccc2)=C/C1=C/N1CCOCC1	1%	-15%	1	16µM*	?	-3
c1ccc(NC2=NCCN2CC2CCCCC2)cc1	nt	nt	-16	-3%	4%	13
CC1(C)CCC(NC(=O)C2CCC2)c2ccccc21 (configuration not stated)	nt	nt	3	nt	nt	nt
COc1ccc(CNC(=O)N2CCN(c3cccc(Cl)c3)CC2)cc1OC	4%	35%	-7	?	?	-16
C/C(Cn1nc([N+](=O)[O-])cc1C)=N\NC(=O)c1cccc(Br)c1	?	13µM*	-1	-11%	-1%	-8
O=C(O)CCCC(=O)N1N=C(c2ccsc2)CC1c1ccc(F)cc1 (configuration not stated)	nt	nt	9	nt	nt	nt
Cc1cccn2c(=O)c(C(=O)NCc3ccc(F)cc3)c(O)nc12	nt	nt	5	?	?	nt
COc1cccc(C(=O)NC2CC(=O)N(c3ccc(Cl)cc3)C2)c1OC (configuration not stated)	nt	nt	-4	nt	nt	nt
COc1cccc(NC(=O)CSc2nc3ccccc3c(=O)n2-c2ncn[nH]2)c1	nt	nt	1	nt	nt	nt
Cc1nc2ccc(C(=O)NCCCOC(C)C)cc2nc1C	nt	nt	12	nt	nt	nt
Cc1cc(C)n2c(SCC(=O)Nc3ccccc3C#N)nnc2n1	nt	nt	0	-7%	-15%	41
C=CCNC(=S)NNC(=O)c1cccc(C)c1	nt	nt	7	nt	nt	nt
Cc1cccc(CN2CCN(c3nc4c(c(=O)[nH]c(=O)n4C)n3CCc3ccccc3)CC2)c1	nt	nt	5	nt	nt	nt
CNc1c(NC(=O)c2cccc(Cl)c2)c(=O)oc2ccccc12	nt	nt	11	nt	nt	nt
CCOC(=O)c1c(Oc2ccc(OC)cc2)nnc(-c2ccccc2)c1-c1ccccc1	nt	nt	-3	?	16µM*	nt
